Out of some 350,000 compounds screened, about 1,100 (0.31%) were called active. The full list was thinned out, with actives kept by preference. A number with no mark means an inactive call. No stated cut-off is given here; in the data, active means activation above about 50%; inactive means the rest.

In PubChem BioAssay AID504720 (Sanford-Burnham Center for Chemical Genomics, 2011) one finds activation data, which are given here for 94 compounds.

Endoribonuclease toxin MazF (Escherichia coli (strain K12)), sequence (P0AE70 whole entry, looked up): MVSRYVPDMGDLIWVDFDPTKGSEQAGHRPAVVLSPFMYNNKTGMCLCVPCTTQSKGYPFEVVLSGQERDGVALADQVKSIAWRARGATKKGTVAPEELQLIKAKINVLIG

The assay concerns the target Endoribonuclease toxin MazF (Escherichia coli (strain K12)) (UniProt P0AE70). The assay is described as follows: activators of E. coli MazEF toxin-antitoxin RNase, primary screen, biochemical, fluorescence, uHTS (AID 504720). The settings on record: FAM/BHQ RNA-DNA oligo cleavage fluorescence, 5 h, at 20 µM, stronger effect = higher value.
Consider `CN(C)CCNC(=O)C(C(=O)c1ccccc1)n1ccccc1=O` (centres undefined), for which the activation was 5.66%.

In the case of `CC(=O)c1ccc(NC(=O)c2ccc3c(Cl)c4c(nc3c2)CCCC4)cc1`, the activation was 61.1% (active).

Turning to `O=S(=O)(c1cnccc1N1CCN(/N=C/c2ccc(Br)cc2)CC1)N1CCCCC1`, the activation is -7.86%. `Cc1noc(NS(=O)(=O)c2ccc(N3CC(O)=C(c4ccccc4)C3=N)cc2)c1C`: the activation is -0.03%. Under `CCOc1ccc(N2C(=O)Nc3ccccc3C2(O)C(=O)NCc2ccco2)cc1` (centres undefined) stands -28.4%; under `CN(c1ccccc1)c1ccc([N+](=O)[O-])c2nonc12`, 72.5% (active); under `CCCN=C1N(C)C[C@@H]2[C@@H]3C(=O)N(Cc4ccccc4)C(=O)[C@@H]3[C@](C)(C(=O)OC)N12`, 3.52%. Regarding `Cc1cccc(N=Nc2c(O)[nH]c3ccc(F)cc23)c1`, the activation is 946% (active). Consider `C[C@@H](Nc1nc(-c2ccccc2)nc2c1oc1ccccc12)C(=O)O`, for which the activation is 0.442%.

As for `COCCn1c(SCC(=O)Nc2ccc(F)cc2F)nc2c(c1=O)SCC2`, the activation was 7.1%. To `O=C(c1ccc(Cl)cc1)N1N=C(c2ccccn2)CC1(O)C(F)(F)F` (centres undefined) belongs 7.8%; to `NS(=O)(=O)c1ccc(NC(=S)NNC(=O)c2cccs2)cc1`, 13.7%; to `Cc1nnc2n1N=C(c1ccc3c(c1)NC(=O)CO3)CS2`, -1.68%. With `CC[C@@H]1Cc2cc(O)ccc2C2=C1c1ccc(O)cc1C[C@H]2CC`, the activation is 84.7% (active). On to `CCCCN=C1C([N+](=O)[O-])=CC=C2C1=NC1(CCCCC1)N2O`, for which the activation was 8.1%.

`O=C(CN1CCOCC1)Nc1ccccc1`: the activation was 6.62%. To `Cc1ccsc1CNn1cnnc1SCc1ccccc1F` belongs 54.5% (active); to `CC(C)(C)OC(=O)CNC(=O)c1[nH]cnc1C(=O)N[C@@H](CCCCN)C(=O)OC(C)(C)C`, -1.01%.

Consider `CNC(=O)c1c(NC(NC(=O)c2ccco2)C(=O)c2ccc(Cl)cc2)sc2c1CCCC2` (centres undefined), for which the activation is -0.431%.

Regarding `COc1ccc(NC(=O)CSc2nnc(-c3ccccc3F)n2C2CC2)cc1S(N)(=O)=O`, the activation was 3.2%. For the compound `C=CC[C@@H](CC(=O)NCCO)C(=O)N[C@H](C)COC(=O)[C@@H](CC=C)CC(=O)OC(C)(C)C`, the activation was -0.071%.

For `COc1cc(S(=O)(=O)N(Cc2cccs2)C2CC2)ccc1-n1cnnn1`, the activation was 7.76%. `Cn1cccc1/C=C1\SC(=S)N(NC(=O)c2ccc(Cl)cc2)C1=O`: the activation was 140% (active). `CCCCCCCC(=O)NC(Nc1ccccc1OC)C(Cl)(Cl)Cl` (centres undefined): the activation was -13.4%. Under `COCCNC(=S)N1CCN(C)CC1` stands -2.39%; under `O=C(CN1C(=O)NC(Cc2ccccc2)(Cc2ccccc2)C1=O)NCC1CCCCC1`, 2.41%; under `O=C(Nc1ncc2c(n1)-c1ccccc1OC2)c1ccc(Cl)cc1`, 3.08%. For the compound `CCN(CC)S(=O)(=O)c1cc([N+](=O)[O-])ccc1NNC(=O)Nc1ccccc1`, the activation was 3.61%. Under `CCN1/C(=C\c2ccc3ccccc3[n+]2CC)Sc2cc(C)ccc21` stands 79.5% (active); under `COCCNc1nc(-c2ccccc2)nc2c1oc1ccccc12`, 10.6%.

On to `COc1ccc(N=C2C=CC(=O)O2)cc1`, for which the activation is 6.95%.

With `O=C(NNC(=S)Nc1ccc(F)cc1)[C@H]1C[C@@H]1c1ccccc1`, the activation is 12.2%. In the case of `Cc1ccc(S(=O)(=O)N2CCN(C(=O)CSc3cc(C)ccc3C)CC2)c(C)c1`, the activation was -11.9%.

`CC(C)(C)N(Cc1ccccc1)C(=O)COC(=O)CCc1c[nH]c2ccccc12`: the activation is 5.36%. On to `CCCNC(=O)c1onc(CSc2ccc(F)cc2)c1C(=O)NC(C)C`, for which the activation was 1.76%.

Consider `COc1cc(C(c2c(O)c3ccccc3oc2=O)c2c(C)n(C)n(-c3ccccc3)c2=O)ccc1O` (centres undefined), for which the activation was 0.237%. Take `Cc1c(C(=O)NCCN2C(=O)S/C(=C\c3cccs3)C2=O)cccc1[N+](=O)[O-]`: the activation was 9.61%. With `CCn1c(O)c(N=NC(=O)c2cccc(S(=O)(=O)N3CCCCC3)c2)c2ccccc21`, the activation was -8.66%. Turning to `CN=C(c1ccccc1)c1c(C)cccc1C`, the activation is 0.32%. Under `Cn1nc(C(F)(F)F)cc1C(=O)O` stands 11.7%; under `COc1ccc(NC(=O)c2cc([N+](=O)[O-])ccc2NC(=O)CNC2CCCCC2C)c(OC)c1` (centres undefined), 5.61%. On to `CCOC(=O)C1CCN(C(=O)c2oc3ccc(S(=O)(=O)N4CCCCCC4)cc3c2C)CC1`, for which the activation was -5.11%. Under `O=C(COc1ccc(S(=O)(=O)N2CCCCC2)cc1)NCc1ccccn1` stands 9.35%; under `COc1cc(N2CCCC2)c(OC)cc1/C=C(/C#N)c1cccc(Br)c1`, -128%; under `COCCNC(=O)C(c1ccc(O)cc1)N(C(=O)CCC(=O)Nc1nccs1)c1ccc(C)cc1` (centres undefined), 8.66%.

On to `C/C(=N\OC(=O)c1ccccc1)c1c(C)nc2cc(C)ccn12`, for which the activation is 4.56%.

`Cc1ccc(Sc2ccncc2S(N)(=O)=O)cc1`: the activation is 4.01%.

As for `O=C(NC(=S)Nc1cc(C(F)(F)F)ccc1N1CCOCC1)c1ccc(-c2cccc(Cl)c2)o1`, the activation is -2.26%. With `CC(=O)c1ccc(N2CCN(CC(=O)Nc3ccccc3N3CCOCC3)CC2)cc1`, the activation was 4.75%. For the compound `CCn1c(/C=C/c2ccc([N+](=O)[O-])o2)nc2ccccc2c1=O`, the activation is 1270% (active). Take `Cc1ccc2cccc([N+](=O)[O-])c2n1`: the activation was 4.29%.

As for `O=C(COC(=O)c1ccc(F)cc1F)Nc1ncccn1`, the activation was -2.63%. As for `CN(C)Cc1c(O)ccc2occ(C(O)c3ccccc3)c12` (centres undefined), the activation is 8.71%. `COc1ccc(S(=O)(=O)N2CCOC23CCN(S(=O)(=O)c2ccc([N+](=O)[O-])cc2)CC3)cc1`: the activation was 5.08%. Turning to `COc1ccc(CNC(=O)CCC(=O)Nc2nnc(C(C)C)s2)cc1`, the activation is 7.7%.

For the compound `Cc1nc(NCc2ccccc2)c(C(N)=O)c2c1COC(C)(C)C2`, the activation was -2.87%. To `CCn1c(/C=N/NC(=O)c2ccc(OC)cc2)nc2ccccc21` belongs -0.18%; to `CC(=O)NC(C)(C)C1CC=C(C)/C(=N\O)C1` (centres undefined), 6.07%. Consider `COCCn1c(=NC(=O)c2ccccc2[N+](=O)[O-])sc2cc(S(C)(=O)=O)ccc21`, for which the activation was 15.4%. Turning to `COC(C/C=C/C(=O)[C@@H](C)OCc1ccccc1)OC`, the activation is -1.24%. For the compound `O=C(Nc1ccc2oc(-c3ccc4ccccc4c3)nc2c1)c1cccs1`, the activation was 57.7% (active). For the compound `Cc1ccc(CN2C(=O)N/C(=C/c3cc(C)n(-c4ccccn4)c3C)C2=O)cc1`, the activation is -15.4%. To `Cc1scc(C(=O)NNC(=S)NCc2ccccc2)c1C` belongs 51.1% (active); to `CC(C)N(C(=O)COC(=O)c1ccccc1C(=O)N1CCN(c2ccc(F)cc2)CC1)C(C)C`, 5.64%. As for `Cc1c(Cl)cccc1NC(=S)N(Cc1ccccc1)Cc1cccnc1`, the activation was 13.1%. `Cc1[nH]c(C)c(S(=O)(=O)N2CCC(C)CC2)c1C(=O)N1CCCC1`: the activation was 1.65%. Under `COc1cccc(OC)c1CN(C)C(=O)c1cnccc1C(F)(F)F` stands -0.62%. Turning to `COc1c(C)c2c(c(O)c1C/C=C(\C)CCC(=O)O)C(=O)OC2`, the activation was 6.86%. In the case of `COc1ccc(Cn2c(O)c(/C=C3/C=CC=N3)c(=O)[nH]c2=O)cc1`, the activation was 79.2% (active). Under `CN(CC(=O)Nc1ccc(F)c(F)c1F)C(=O)Cn1cnc2c1c(=O)n(C)c(=O)n2C` stands 3.59%; under `Cc1ccn2c(-c3csc(Nc4ccc(C(=O)O)cc4)n3)c(C)nc2c1`, -8.63%; under `CCOCCOC(=O)C1=C(C)N(C)C(=O)NC1c1ccccc1F` (centres undefined), 7.27%. To `COc1cc(N=Cc2c(O)c3ccccc3oc2=O)c(OC)cc1Cl` belongs 221% (active). As for `C/C(=N\NC(=O)COc1c(C)cccc1C)c1cccs1`, the activation is -0.53%. `Cn1c2ccccc2n2c(=O)c(=O)n(CC(=O)c3ccc(F)cc3)nc12`: the activation is -20.6%.

For `CCN(CC(=O)NCc1cccs1)C(=O)c1cccc(S(=O)(=O)Nc2ccccc2OC)c1`, the activation is 2.02%.

`CCOC(=O)CSc1nc(C)cc2c1C(=O)OC2`: the activation was 2.74%. Regarding `COc1cc(C(=O)NCc2nnc(SCC(=O)Nc3nc4ccc(C)cc4s3)o2)cc(OC)c1OC`, the activation is 12.4%. To `CC(C(=O)NC1CCS(=O)(=O)C1)N1C(=O)/C(=C/c2ccc(Cl)cc2)SC1=S` (centres undefined) belongs 0.406%; to `Cn1nc(C(F)(F)F)cc1-c1ccc(/C=C(\C#N)C(=O)c2cccc(C(F)(F)F)c2)s1`, 730% (active); to `C=CC[C@H](CC(=O)N(CCO)Cc1ccccc1)C(=O)N[C@@H](COC(=O)[C@@H](CC=C)Cc1ccc(F)cc1)Cc1ccccc1`, -7.46%.

Consider `CCSc1ccccc1C(=O)NCc1ccc(OC)cc1`, for which the activation is 2.86%. Regarding `O=C(NCC12CC3CC(C1)CC(CNC(=O)N1CCCC1)(C3)C2)N1CCCC1`, the activation was -3.78%. Turning to `CN(C(=O)CN1C(=O)NC(C)(CCc2ccccc2)C1=O)c1ccccc1` (centres undefined), the activation was -1.8%.

Turning to `CC(C)(C)C1CCC(C(=O)Nc2cccnc2)CC1` (centres undefined), the activation was 5.13%. Turning to `Cc1nc(SCC(=O)Nc2cc(C)on2)c2c3c(sc2n1)CCCC3`, the activation is 63.5% (active). To `O=C(NCCCO)/C(=C\C=C\c1ccccc1)NC(=O)c1ccccc1Cl` belongs -2.84%. For the compound `O=C(Cc1ccccc1)Nc1ccc(NC(=O)c2cccnc2)cc1`, the activation was -0.44%.

For the compound `CCC(=O)OCc1c(C(F)(F)F)nn(C)c1Oc1cccc(C(F)(F)F)c1`, the activation was -2.22%. Under `CCc1nc(Nc2ccc3nccnc3c2)c2oc3ccccc3c2n1` stands 92.8% (active); under `CC(=O)OC1CCC2(C)C(=CCC3C4CC(=O)N(O)C(=O)C4(C)CCC32)C1` (centres undefined), 1.13%; under `COc1cc(/C=N/NC(=O)c2cccnc2)ccc1OC(=O)c1cccc(Br)c1`, 8.67%. As to `COc1ccc(N2CCN(Cc3ccc(Br)s3)CC2)cc1`, the activation is -3.28%.

`O=C(CSc1ccc(Cl)cc1)NC1CC1`: the activation is 8.89%.
